# Assay results taken from PubChem BioAssay (NCATS).
# “And” between values parts separate entries of the source, which are not always exact repeats. Equal values may be shown once. Records with an inconclusive call do not appear. Entries that show only a call come without a potency. The source made the active and inactive calls. Calls come from the whole dose curve; as a rule, active = well fitted inhibition curve with a large enough effect; inconclusive = small, poorly fitted or top-dose-only effect; inactive = flat fitted curve, though single readings scatter.
# Target: Calcium and integrin-binding protein 1 (Homo sapiens) (UniProt Q99828)
# Sequence (Q99828 whole entry, looked up): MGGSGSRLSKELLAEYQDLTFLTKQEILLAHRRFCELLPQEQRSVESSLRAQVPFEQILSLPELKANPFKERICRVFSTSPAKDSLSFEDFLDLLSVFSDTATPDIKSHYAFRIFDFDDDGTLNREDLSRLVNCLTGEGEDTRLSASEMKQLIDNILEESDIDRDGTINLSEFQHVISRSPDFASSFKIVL
# Assay: Primary qHTS for Identification of Calcium Integrin Binding Protein 1 (CIB1) Competitor (AID 1508620)
# Conditions: CIB1-GST / FITC-alphaIIb peptide fluorescence polarization; series mostly up to 57.7 µM
# In short: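 Fluorescence polarization competition: GST-tagged CIB1 (1 uM final) preincubated with compound 15 min at room temperature, then FITC-labelled alphaIIb peptide (100 nM final) added. After 15 min at room temperature, polarization read at Ex 480/Em 540.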
# Potency is the fitted concentration of half-maximal effect.
row,SMILES,Potency
1,O=c1[nH]cc(F)c(=O)[nH]1,inactive
2,CC[C@@]1(O)C(=O)OCc2c1cc1n(c2=O)Cc2cc3c(CN(C)C)c(O)ccc3nc2-1,28.2 µM (active) and 24.1 µM (active) and 31.6 µM (active)
3,COc1cc2nc(N3CCN(C(=O)C4COc5ccccc5O4)CC3)nc(N)c2cc1OC (centres undefined),inactive
4,C[C@](N)(Cc1ccc(O)c(O)c1)C(=O)O,inactive
5,CN1CCN2c3ccccc3Cc3ccccc3C2C1 (centres undefined),inactive
6,CN(CCOc1ccc(NS(C)(=O)=O)cc1)CCc1ccc(NS(C)(=O)=O)cc1,inactive
7,NCCCCCC(=O)O,inactive
8,CCc1cccc2c3c([nH]c12)C(CC)(CC(=O)O)OCC3 (centres undefined),inactive
9,CC(C)NCC(O)COc1ccc(CCOCC2CC2)cc1 (centres undefined),inactive
10,Nc1ccn([C@H]2CC[C@@H](CO)O2)c(=O)n1,inactive
11,O=C1N(c2ccccc2)c2ccccc2C1(Cc1ccncc1)Cc1ccncc1,inactive
12,Cc1cc(C(C)(C)C)cc(C)c1CC1=NCCN1,inactive
13,Cc1cc(C(C)(C)C)c(O)c(C)c1CC1=NCCN1,inactive
14,COc1cc2nc(N3CCN(C(=O)c4ccco4)CC3)nc(N)c2cc1OC,inactive
15,CCC1(c2ccccc2)C(=O)NCNC1=O,inactive
16,Cc1cn([C@H]2C=C[C@@H](CO)O2)c(=O)[nH]c1=O,inactive
17,CCOC(=O)c1ncn2c1CN(C)C(=O)c1cc(F)ccc1-2,inactive

row,SMILES,Potency
1,Nc1c2c(nc3ccccc13)CCCC2,inactive
2,COC(=O)Nc1nc2ccc(C(=O)c3cccs3)cc2[nH]1,inactive
3,O=c1c(-c2ccc(O)cc2)coc2cc(O)cc(O)c12,inactive
4,CC(=O)OCC(CCn1cnc2cnc(N)nc21)COC(C)=O,inactive
5,Nc1nnc(-c2cccc(Cl)c2Cl)c(N)n1,inactive
6,COc1ccc2[nH]cc(CCNC(C)=O)c2c1,inactive
7,COc1cc2c(c(OC)c1OC)-c1ccc(OC)c(=O)cc1[C@@H](NC(C)=O)CC2,inactive
8,N[C@@H](Cc1c[nH]c2ccc(O)cc12)C(=O)O,inactive
9,CCN1CCCC1CNC(=O)c1cc(S(=O)(=O)CC)c(N)cc1OC (centres undefined),inactive
10,Clc1ccc(C(c2ccccc2Cl)C(Cl)Cl)cc1 (centres undefined),inactive
11,COc1ccccc1N1CCN(CC(O)COc2cccc3ccccc23)CC1 (centres undefined),inactive
12,COc1ccc(C2CNC(=O)C2)cc1OC1CCCC1 (centres undefined),inactive
13,CN1C(C(=O)Nc2ccccn2)=C(O)c2ccccc2S1(=O)=O,inactive
14,CCC1(C)CC(=O)NC1=O (centres undefined),inactive
15,O=C(C1CCCCC1)N1CC(=O)N2CCc3ccccc3C2C1 (centres undefined),inactive
16,C[C@H]1c2cccc(O)c2C(O)=C2C(=O)[C@]3(O)C(O)=C(C(N)=O)C(=O)[C@@H](N(C)C)[C@@H]3[C@@H](O)[C@@H]21,inactive
17,NS(=O)(=O)c1cc2c(cc1Cl)NCNS2(=O)=O,inactive
